Many of the other results were omitted from the sample, so hits are more common in it than they were.
IDE exosite inh = exo-site inhibitors of human IDE, primary screen, biochemical, fluorescence anisotropy, probe displacement. Insulin-degrading enzyme (Homo sapiens), P14735. purified IDE, FL-6b probe fluorescence polarization; stronger effect = lower value. z-score at 20 µM. 17,000 compounds, 6.3% hits. AID 1259349, 2017;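 active = z-score of -3 or lower, meaning strong loss of probe binding signal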;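 note: His-tagged human IDE residues 42-1019 made in E. coli with 30 nM FL-6b probe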
* marks the source's active call; other numbers are inactive results.

SMILES	IDE exosite inh
N#C[C@@H]1[C@H](c2ccccc2)[C@H](CO)N1C(=O)c1ccccc1F	-0.35
Cc1cccc(S(=O)(=O)N2CCCCN3[C@H](C2)[C@@H](c2ccc(-c4cccnc4)cc2)[C@@H]3CO)c1	1.2
COCCN(C[C@H]1N[C@H](CO)[C@H]1c1ccc(-c2ccc(F)cc2)cc1)C(C)=O	4.7
CS(=O)(=O)N1[C@H](CO)[C@H](c2ccc(-c3ccccc3F)cc2)[C@@H]1C#N	-1.3
CCC(=O)N1CC2(C1)[C@H](c1ccc(-c3ccc(F)cc3)cc1)[C@@H](CO)N2C(C)=O	-1
CCCN1C[C@H](C)[C@@H](OC)CN(C)C(=O)c2ccc(NS(=O)(=O)c3cn(C)cn3)cc2OC[C@H]1C	-0.89
COc1ccccc1-c1ccc([C@@H]2[C@H]3CN(C(=O)CN4CCOCC4)CCCCN3[C@H]2CO)cc1	0.61
O=C(NC1CCCCC1)N1CC(=O)N2[C@H](CO)[C@@H](c3ccc(-c4ccccc4)cc3)[C@H]2C1	-5.2*
C/C=C/c1ccc([C@H]2[C@H](CO)N3CCCCN(C(=O)Nc4cc(F)ccc4F)C[C@@H]23)cc1	1.4
O=C(c1ccccc1)N1CC(=O)N2[C@H](CO)[C@@H](c3ccc(C#Cc4ccccc4)cc3)[C@@H]2C1	-0.2
Cc1ccccc1S(=O)(=O)N1CC(=O)N2[C@H](CO)[C@H](c3ccc(C#CCC(C)C)cc3)[C@H]2C1	1.2
COc1ccc2c3c(n(C)c2c1)[C@H](CO)N(Cc1ccccc1Cl)CC31CCN(C(=O)CC2CC2)CC1	-4.1*
CO[C@@H]1CN(C)C(=O)c2cc(NC(=O)NC(C)C)ccc2OC[C@@H](C)N(Cc2ccccc2)C[C@@H]1C	-0.61
Cc1cccc(-c2ccc([C@H]3[C@@H](CO)N4CCCCN(Cc5cccnc5)C[C@H]34)cc2)c1	-6.8*
COc1ccc(NC(=O)N2CC(=O)N3[C@H](C2)[C@H](c2ccc(-c4ccccc4)cc2)[C@@H]3CO)cc1	0.54
COc1cccc(-c2ccc(C3[C@@H]4CN(Cc5cccc(F)c5)C[C@H]3N4)cc2)c1 (stereo not given in full)	-1.1
CC(=O)N1CC(=O)N2[C@@H](CO)[C@H](c3ccc(C#CC(C)C)cc3)[C@@H]2C1	1.4
C/C=C/c1ccc([C@H]2[C@@H](CO)N(C(=O)C3CCCC3)[C@H]2CNCC)cc1	0.75
O=C(NC1CCCCC1)N1CC(=O)N2[C@H](CO)[C@@H](c3ccc(-c4cccc(F)c4)cc3)[C@@H]2C1	-13*
CN(C)CC(=O)N1[C@@H](C#N)[C@@H](c2ccc(-c3ccc(C(=O)N(C)C)cc3)cc2)[C@@H]1CO	0.87
COc1ccccc1-c1ccc([C@H]2[C@H](C#N)N(C(=O)C3CCC3)[C@H]2CO)cc1	-8.1*
Cc1ccccc1-c1ccc([C@H]2[C@H]3CN(C(=O)Nc4ccccc4)CCCCN3[C@H]2CO)cc1	0.8
C[C@@H]1CN([C@H](C)CO)C(=O)c2cc(/C=C/c3ccccc3)cnc2O[C@@H]1CN(C)S(=O)(=O)c1ccccc1F	-2.1
N#C[C@@H]1[C@@H](c2ccc(-c3cncnc3)cc2)[C@H](CO)N1C(=O)Cc1ccccc1	1.2
O=C(C1CCCC1)N1CC(=O)N2[C@@H](CO)[C@H](c3ccc(-c4ccccc4F)cc3)[C@@H]2C1	-5.7*
SMILES	IDE exosite inh
Cc1cccc(-c2ccc([C@@H]3[C@@H](CO)N4CCCCN(CCC(F)(F)F)C[C@@H]34)cc2)c1	-0.68
O=C(Nc1cccc(F)c1)N1CCCCN2[C@H](CO)[C@@H](c3ccc(C#CC4CC4)cc3)[C@@H]2C1	5.4
O=S(=O)(c1cccc(F)c1)N1CC[C@@H]2[C@@H](CO)Nc3ccc(Br)cc3[C@@H]21	-0.36
CN1C(=O)c2cc(NS(C)(=O)=O)ccc2OC[C@H]2O[C@H](CC(=O)N3CCOCC3)CC[C@H]21	-1
Cc1cccc(-c2ccc([C@@H]3[C@@H](CO)N4CCCCN(C(=O)c5ccc6c(c5)OCO6)C[C@H]34)cc2)c1	0.5
COc1ccc(-c2ccc([C@@H]3[C@@H](CO)N4C(=O)CN(C(=O)C5CCC5)C[C@H]34)cc2)cc1	-0.21
CCC(=O)N(CC)C[C@@H]1[C@@H](c2ccc(-c3ccccc3)cc2)[C@@H](CO)N1C(C)=O	-1.6
O=C1CNC[C@H]2[C@@H](c3ccc(C4=CCCCC4)cc3)[C@@H](CO)N12	0.042
COc1cccc(-c2ccc([C@H]3[C@H](CO)N4CCCCN(Cc5cncnc5)C[C@@H]34)cc2)c1	-3*
C/C=C/c1ccc([C@@H]2[C@H](CO)N(C(=O)C3CCC3)C23CN(C(=O)NC(C)C)C3)cc1	-1.7
COc1ccccc1CNC(=O)C[C@@H]1CC[C@H]2[C@@H](COC[C@@H](O)CN2Cc2ccc3c(c2)OCO3)O1	-1
COc1ccccc1S(=O)(=O)N(C)C[C@H]1OCc2ccccc2-c2ccccc2C(=O)N([C@H](C)CO)C[C@@H]1C	-0.15
O=C(Nc1cccc(F)c1)N1CCCCN2[C@H](CO)[C@H](c3ccc(-c4ccccc4F)cc3)[C@H]2C1	1.7
Cc1ccccc1-c1ccc([C@@H]2[C@@H](CO)N3CCCCN(C(=O)Nc4ccccc4)C[C@@H]23)cc1	1.2
N#C[C@H]1[C@@H](c2ccc(/C=C/c3ccccc3)cc2)[C@@H](CO)N1C(=O)C1CCCCC1	1.5
CCC(=O)N1[C@@H](CO)[C@@H](c2ccccc2)[C@@H]1CN(CC)C(=O)c1ccccc1	0.69
CCCNC(=O)NC[C@H]1[C@H](c2ccc(C3=CCCC3)cc2)[C@@H](CO)N1C(=O)CC	1.8
COc1cccc(CN2CCCCN3[C@H](CO)[C@H](c4ccc(-c5cccc(C#N)c5)cc4)[C@@H]3C2)c1	0.95
C/C=C/c1ccc([C@H]2[C@@H](CO)N3C(=O)CN(Cc4ccc(C)cc4)C[C@@H]23)cc1	0.047
O=S(=O)(Cc1ccccc1)N1CCCCN2[C@H](CO)[C@H](c3ccc(C#Cc4ccccc4)cc3)[C@H]2C1	4
Cc1ccccc1-c1ccc([C@H]2[C@H]3CN(C(=O)CN4CCOCC4)CCCCN3[C@H]2CO)cc1	-2.2
COc1cccc(-c2ccc([C@@H]3[C@@H](CO)N4C(=O)CN(C(=O)NC(C)C)C[C@@H]34)cc2)c1	-14*
CCS(=O)(=O)N1CCCCN2[C@@H](CO)[C@H](c3ccc(C#Cc4ccccc4OC)cc3)[C@@H]2C1	-5.9*
CC(=O)N1[C@H](CO)[C@H](c2ccccc2)[C@@H]1CN(C(=O)c1ccccc1F)C(C)C	-0.73
CCCC#Cc1ccc([C@@H]2[C@@H](CO)N3C(=O)CN(C(=O)CN4CCOCC4)C[C@H]23)cc1	1.8
SMILES	IDE exosite inh
COc1cccc(S(=O)(=O)N2CCCCN3[C@@H](CO)[C@@H](c4ccc(-c5cncnc5)cc4)[C@@H]3C2)c1	-0.24
COc1cccc(-c2ccc([C@H]3[C@@H](CO)N4C(=O)CN(C(=O)CN5CCOCC5)C[C@@H]34)cc2)c1	-3.5*
Cn1cnc(S(=O)(=O)N2C[C@H](O)COC[C@H]3O[C@@H](CC(=O)NCc4cccc(F)c4)CC[C@@H]32)c1	-0.31
O=C(Nc1cc(F)ccc1F)N[C@H]1CC[C@@H](CC(=O)N2CCc3ccccc3C2)O[C@@H]1CO	3.3
O=C(Nc1ccccc1F)N1CC(=O)N2[C@H](C1)[C@@H](c1ccc(C#Cc3ccccc3)cc1)[C@@H]2CO	-2.8
CC(C)NC(=O)N1CC(=O)N2[C@H](C1)[C@H](c1ccc(/C=C/c3ccccc3)cc1)[C@@H]2CO	-3.8*
